We go through 1 sequence from article PMC7862700, “An all-to-all approach to the identification of sequence-specific readers for epigenetic DNA modifications on cytosine”.

Common to all, as to experiment: DAPPL (digital affinity profiling via proximity ligation, sequencing); 10 mM Tris-HCl pH 7.5, 50 mM NaCl, 1 mM DTT, 4% glycerol, room temperature, 30 min; GST-TFs on glutathione beads, 16-mer random dsDNA library, 0.1% formaldehyde crosslink after washing; high values mean tight binding
Common to all, as to conditions: protein: recombinant; tags: N-terminal GST; dsDNA, one strand shown

For one assay, the target named is T1, FLI1 (Homo sapiens, UniProt Q01543 1-452).
T1 sequence: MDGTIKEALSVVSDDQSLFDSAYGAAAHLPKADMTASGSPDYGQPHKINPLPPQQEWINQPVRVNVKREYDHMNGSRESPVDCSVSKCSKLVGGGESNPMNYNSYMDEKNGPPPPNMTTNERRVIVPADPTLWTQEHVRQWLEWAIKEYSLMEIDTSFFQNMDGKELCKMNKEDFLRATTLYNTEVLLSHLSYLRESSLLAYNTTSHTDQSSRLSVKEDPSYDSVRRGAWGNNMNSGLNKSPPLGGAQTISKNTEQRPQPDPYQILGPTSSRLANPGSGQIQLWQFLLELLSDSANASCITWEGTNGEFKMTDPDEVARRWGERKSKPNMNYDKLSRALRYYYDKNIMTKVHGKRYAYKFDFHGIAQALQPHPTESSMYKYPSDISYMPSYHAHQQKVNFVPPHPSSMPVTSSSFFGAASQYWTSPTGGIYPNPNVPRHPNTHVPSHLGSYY
In outline:
(§1)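 Each value of binding signal is a hexamer's read frequency for a factor divided by the same hexamer's frequency in the tag-only sample. Barcoded, bead-captured GST fusions of human transcription factors made in yeast were pooled with that sample and incubated with 200 nmole of a random double-stranded 16-mer DNA library in Tris/NaCl/DTT/glycerol buffer at room temperature for 30 min. Washing, 0.1% formaldehyde crosslinking, proximity ligation, PCR and Illumina NextSeq500 sequencing followed.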

The next assay has as its target T2, EHF (Homo sapiens, UniProt Q9NZC4 1-300).
T2 sequence: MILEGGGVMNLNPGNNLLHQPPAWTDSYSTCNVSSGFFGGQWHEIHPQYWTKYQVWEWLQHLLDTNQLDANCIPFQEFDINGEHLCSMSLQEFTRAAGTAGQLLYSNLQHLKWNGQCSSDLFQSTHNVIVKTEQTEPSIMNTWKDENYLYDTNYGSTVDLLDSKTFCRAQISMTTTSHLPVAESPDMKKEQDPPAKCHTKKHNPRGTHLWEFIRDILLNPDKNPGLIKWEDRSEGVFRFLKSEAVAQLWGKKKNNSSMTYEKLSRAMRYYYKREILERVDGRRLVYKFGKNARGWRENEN
In outline:
as §1

A further assay deals with SPIB (Homo sapiens, UniProt Q01892 1-262). In outline:
as §1

The target of a further assay is T3, ELK3 (Homo sapiens, UniProt P41970 1-407).
T3 sequence: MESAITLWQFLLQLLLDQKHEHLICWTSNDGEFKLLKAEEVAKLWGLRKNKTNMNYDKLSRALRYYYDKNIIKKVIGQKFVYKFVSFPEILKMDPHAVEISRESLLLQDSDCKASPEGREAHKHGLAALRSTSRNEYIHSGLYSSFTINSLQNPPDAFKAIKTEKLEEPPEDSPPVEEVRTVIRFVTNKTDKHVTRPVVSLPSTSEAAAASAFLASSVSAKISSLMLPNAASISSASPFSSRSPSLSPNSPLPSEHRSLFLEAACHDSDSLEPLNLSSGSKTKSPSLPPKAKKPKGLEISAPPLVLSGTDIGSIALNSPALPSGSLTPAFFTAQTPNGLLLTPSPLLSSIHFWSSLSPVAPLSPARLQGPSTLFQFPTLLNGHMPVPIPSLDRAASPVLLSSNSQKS
In outline: as §1

The next assay has as its target ELF4 (Homo sapiens, UniProt Q99607 1-663). In outline: as §1
In another assay the target is T4, ELF3 (Homo sapiens, UniProt P78545 1-371).
T4 sequence: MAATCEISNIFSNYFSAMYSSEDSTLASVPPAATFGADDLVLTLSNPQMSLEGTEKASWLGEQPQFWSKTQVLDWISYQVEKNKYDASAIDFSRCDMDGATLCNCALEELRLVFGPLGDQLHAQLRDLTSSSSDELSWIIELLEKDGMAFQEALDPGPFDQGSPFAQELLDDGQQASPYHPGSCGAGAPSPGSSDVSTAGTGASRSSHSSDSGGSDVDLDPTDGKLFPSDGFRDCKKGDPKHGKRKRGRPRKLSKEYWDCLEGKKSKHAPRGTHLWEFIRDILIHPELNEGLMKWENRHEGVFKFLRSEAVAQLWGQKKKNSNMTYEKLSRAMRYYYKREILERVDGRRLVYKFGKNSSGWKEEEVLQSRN
In outline:
as §1

The target of the next assay is T5, ERF (Homo sapiens, UniProt P50548 1-548).
T5 sequence: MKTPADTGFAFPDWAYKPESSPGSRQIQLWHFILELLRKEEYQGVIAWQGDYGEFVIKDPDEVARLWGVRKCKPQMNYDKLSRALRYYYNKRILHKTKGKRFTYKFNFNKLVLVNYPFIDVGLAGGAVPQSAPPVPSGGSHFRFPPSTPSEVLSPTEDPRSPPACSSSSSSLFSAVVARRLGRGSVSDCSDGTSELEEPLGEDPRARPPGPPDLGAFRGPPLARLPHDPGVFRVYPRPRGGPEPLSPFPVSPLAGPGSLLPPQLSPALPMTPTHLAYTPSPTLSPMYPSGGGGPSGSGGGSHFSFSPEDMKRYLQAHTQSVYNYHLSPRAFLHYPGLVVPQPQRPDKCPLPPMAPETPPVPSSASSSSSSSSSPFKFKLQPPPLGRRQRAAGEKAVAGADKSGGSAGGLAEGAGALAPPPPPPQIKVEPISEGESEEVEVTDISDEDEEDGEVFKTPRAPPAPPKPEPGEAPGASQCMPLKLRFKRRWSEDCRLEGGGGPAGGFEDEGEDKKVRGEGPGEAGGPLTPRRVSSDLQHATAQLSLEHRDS
In outline:
as §1

The next assay deals with T6, ETV7 (Homo sapiens, UniProt Q9Y603 1-341).
T6 sequence: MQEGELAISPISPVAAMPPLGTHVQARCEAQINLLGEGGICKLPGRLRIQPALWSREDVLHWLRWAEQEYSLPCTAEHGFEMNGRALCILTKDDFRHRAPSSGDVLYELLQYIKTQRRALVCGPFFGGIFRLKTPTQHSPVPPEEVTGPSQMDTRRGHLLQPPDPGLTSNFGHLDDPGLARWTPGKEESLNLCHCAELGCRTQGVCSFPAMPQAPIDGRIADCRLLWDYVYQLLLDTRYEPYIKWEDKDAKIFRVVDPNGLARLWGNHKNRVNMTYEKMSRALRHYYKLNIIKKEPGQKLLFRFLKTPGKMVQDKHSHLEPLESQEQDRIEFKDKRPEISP
In outline:
as §1

Another assay has as its target T7, ELF5 (Homo sapiens, UniProt Q9UKW6-2 1-255).
T7 sequence: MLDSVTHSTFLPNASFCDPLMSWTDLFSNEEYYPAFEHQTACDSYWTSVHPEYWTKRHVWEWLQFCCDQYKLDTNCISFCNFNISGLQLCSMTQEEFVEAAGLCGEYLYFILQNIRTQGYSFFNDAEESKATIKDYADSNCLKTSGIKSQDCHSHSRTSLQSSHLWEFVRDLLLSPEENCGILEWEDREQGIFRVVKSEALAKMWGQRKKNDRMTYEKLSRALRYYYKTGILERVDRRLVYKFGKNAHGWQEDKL
In outline: as §1

A further assay deals with T8, ETV3 (Homo sapiens, UniProt P41162-2 1-143).
T8 sequence: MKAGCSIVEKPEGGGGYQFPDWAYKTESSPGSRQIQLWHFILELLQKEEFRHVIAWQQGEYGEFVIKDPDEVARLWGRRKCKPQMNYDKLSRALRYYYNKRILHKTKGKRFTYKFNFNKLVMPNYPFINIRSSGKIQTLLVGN
In outline:
as §1

Sequence of ELF4 (Q99607 whole entry): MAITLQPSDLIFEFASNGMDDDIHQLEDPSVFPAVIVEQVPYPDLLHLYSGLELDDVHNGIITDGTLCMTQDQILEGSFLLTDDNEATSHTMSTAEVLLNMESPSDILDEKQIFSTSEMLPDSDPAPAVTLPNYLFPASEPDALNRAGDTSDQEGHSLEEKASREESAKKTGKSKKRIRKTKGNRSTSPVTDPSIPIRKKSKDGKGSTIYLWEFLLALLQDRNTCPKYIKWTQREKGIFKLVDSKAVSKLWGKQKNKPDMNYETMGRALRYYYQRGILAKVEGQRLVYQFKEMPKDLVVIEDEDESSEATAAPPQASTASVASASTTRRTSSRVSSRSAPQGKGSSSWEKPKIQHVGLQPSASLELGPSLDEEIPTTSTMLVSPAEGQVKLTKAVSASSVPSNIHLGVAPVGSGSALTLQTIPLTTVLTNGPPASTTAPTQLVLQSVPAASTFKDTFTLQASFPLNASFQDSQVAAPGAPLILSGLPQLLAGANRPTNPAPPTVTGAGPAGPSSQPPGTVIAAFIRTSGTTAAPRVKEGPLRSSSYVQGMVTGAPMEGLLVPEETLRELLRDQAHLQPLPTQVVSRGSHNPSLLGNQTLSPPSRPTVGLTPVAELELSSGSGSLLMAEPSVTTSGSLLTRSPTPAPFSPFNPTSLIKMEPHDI
Sequence of SPIB (Q01892 whole entry): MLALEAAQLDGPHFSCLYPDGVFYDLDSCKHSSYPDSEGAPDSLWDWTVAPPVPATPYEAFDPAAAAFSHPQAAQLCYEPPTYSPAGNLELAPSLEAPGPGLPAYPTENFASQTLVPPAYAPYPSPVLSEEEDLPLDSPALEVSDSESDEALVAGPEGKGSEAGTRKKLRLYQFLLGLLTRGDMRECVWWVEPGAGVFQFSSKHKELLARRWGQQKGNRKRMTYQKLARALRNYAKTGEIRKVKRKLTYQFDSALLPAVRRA

Regarding AGTTTT, the binding signal with FLI1 was 1.05 fold enrichment (6-mer frequency, TF over GST control); with EHF, 1.02 fold enrichment (6-mer frequency, TF over GST control); with SPIB, 1.08 fold enrichment (6-mer frequency, TF over GST control); with ELK3, 1.14 fold enrichment (6-mer frequency, TF over GST control); with ELF4 it was 1.04 fold enrichment (6-mer frequency, TF over GST control); in the assay with ELF3, 1.01 fold enrichment (6-mer frequency, TF over GST control). In addition, the binding signal was 1.09 fold enrichment (6-mer frequency, TF over GST control) with ERF; 1.02 fold enrichment (6-mer frequency, TF over GST control) with ETV7; 1.01 fold enrichment (6-mer frequency, TF over GST control) in the assay with ELF5; 1.07 fold enrichment (6-mer frequency, TF over GST control) with ETV3.
